# The list is not random: actives were taken first. Their share in the collection is about 27%.
# PTK2B oligo ant: antagonists of Pyk2 self-association, primary screen, Q293 cells, FERM NanoBiT luminescence, HTS; active compounds read low; actives 0.83% (n = 99,000); Protein-tyrosine kinase 2-beta (Homo sapiens), Q14289; z-score (the deposit names both 25 µM and 10 µM);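 active = Z-score of -3 or lower, scaled per plate to the spread of control and sample wells; inactive = z-score above -3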;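 also: negative z-score means lost luminescence so less FERM oligomerization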
# CYP2C19 inh: blockers of cytochrome P450 2C19 activity – biochemical, luminescence, ADME assay, primary screen; CYP2C19 Supersomes, luciferin-H EGE luminescence, 30 min; inhibition, % at 5 µM; actives 21% (n = 96,000); AID 778, 2007; P33261;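 active = CYP2C19 inhibition above a set limit at 5 µM in the primary screen, cut at about 50% in these data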;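 also: plate controls were negative control wells for no effect and 2.5 mM tranylcypromine positive control for full effect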
# CYP2C9 inh: blockers of cytochrome P450 2C9 activity – biochemical, luminescence, ADME assay, primary screen | inhibition, % at 5 µM | actives 20% (n = 96,000) | P11712 | CYP2C9 Supersomes, luciferin-H conversion;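 active = blocking of liver enzyme CYP2C9 beyond about 50% at 5 µM, limit read from the data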
# Cav32 inh: Cav3.2 calcium influx blockers – cell-based, Fluo-4 calcium fluorescence, FDSS, MLSMR library, primary screen. actives 4% (n = 100,000). AID 449739, 2010. B-score at 10 µM. Cav3.2-expressing cells; active compounds read low;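 active = single-dose well whose peak fluorescence ratio is a statistical outlier from its plate by either plate-standardised score or position-corrected B-score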
# Target sequence (O95180 whole entry, looked up): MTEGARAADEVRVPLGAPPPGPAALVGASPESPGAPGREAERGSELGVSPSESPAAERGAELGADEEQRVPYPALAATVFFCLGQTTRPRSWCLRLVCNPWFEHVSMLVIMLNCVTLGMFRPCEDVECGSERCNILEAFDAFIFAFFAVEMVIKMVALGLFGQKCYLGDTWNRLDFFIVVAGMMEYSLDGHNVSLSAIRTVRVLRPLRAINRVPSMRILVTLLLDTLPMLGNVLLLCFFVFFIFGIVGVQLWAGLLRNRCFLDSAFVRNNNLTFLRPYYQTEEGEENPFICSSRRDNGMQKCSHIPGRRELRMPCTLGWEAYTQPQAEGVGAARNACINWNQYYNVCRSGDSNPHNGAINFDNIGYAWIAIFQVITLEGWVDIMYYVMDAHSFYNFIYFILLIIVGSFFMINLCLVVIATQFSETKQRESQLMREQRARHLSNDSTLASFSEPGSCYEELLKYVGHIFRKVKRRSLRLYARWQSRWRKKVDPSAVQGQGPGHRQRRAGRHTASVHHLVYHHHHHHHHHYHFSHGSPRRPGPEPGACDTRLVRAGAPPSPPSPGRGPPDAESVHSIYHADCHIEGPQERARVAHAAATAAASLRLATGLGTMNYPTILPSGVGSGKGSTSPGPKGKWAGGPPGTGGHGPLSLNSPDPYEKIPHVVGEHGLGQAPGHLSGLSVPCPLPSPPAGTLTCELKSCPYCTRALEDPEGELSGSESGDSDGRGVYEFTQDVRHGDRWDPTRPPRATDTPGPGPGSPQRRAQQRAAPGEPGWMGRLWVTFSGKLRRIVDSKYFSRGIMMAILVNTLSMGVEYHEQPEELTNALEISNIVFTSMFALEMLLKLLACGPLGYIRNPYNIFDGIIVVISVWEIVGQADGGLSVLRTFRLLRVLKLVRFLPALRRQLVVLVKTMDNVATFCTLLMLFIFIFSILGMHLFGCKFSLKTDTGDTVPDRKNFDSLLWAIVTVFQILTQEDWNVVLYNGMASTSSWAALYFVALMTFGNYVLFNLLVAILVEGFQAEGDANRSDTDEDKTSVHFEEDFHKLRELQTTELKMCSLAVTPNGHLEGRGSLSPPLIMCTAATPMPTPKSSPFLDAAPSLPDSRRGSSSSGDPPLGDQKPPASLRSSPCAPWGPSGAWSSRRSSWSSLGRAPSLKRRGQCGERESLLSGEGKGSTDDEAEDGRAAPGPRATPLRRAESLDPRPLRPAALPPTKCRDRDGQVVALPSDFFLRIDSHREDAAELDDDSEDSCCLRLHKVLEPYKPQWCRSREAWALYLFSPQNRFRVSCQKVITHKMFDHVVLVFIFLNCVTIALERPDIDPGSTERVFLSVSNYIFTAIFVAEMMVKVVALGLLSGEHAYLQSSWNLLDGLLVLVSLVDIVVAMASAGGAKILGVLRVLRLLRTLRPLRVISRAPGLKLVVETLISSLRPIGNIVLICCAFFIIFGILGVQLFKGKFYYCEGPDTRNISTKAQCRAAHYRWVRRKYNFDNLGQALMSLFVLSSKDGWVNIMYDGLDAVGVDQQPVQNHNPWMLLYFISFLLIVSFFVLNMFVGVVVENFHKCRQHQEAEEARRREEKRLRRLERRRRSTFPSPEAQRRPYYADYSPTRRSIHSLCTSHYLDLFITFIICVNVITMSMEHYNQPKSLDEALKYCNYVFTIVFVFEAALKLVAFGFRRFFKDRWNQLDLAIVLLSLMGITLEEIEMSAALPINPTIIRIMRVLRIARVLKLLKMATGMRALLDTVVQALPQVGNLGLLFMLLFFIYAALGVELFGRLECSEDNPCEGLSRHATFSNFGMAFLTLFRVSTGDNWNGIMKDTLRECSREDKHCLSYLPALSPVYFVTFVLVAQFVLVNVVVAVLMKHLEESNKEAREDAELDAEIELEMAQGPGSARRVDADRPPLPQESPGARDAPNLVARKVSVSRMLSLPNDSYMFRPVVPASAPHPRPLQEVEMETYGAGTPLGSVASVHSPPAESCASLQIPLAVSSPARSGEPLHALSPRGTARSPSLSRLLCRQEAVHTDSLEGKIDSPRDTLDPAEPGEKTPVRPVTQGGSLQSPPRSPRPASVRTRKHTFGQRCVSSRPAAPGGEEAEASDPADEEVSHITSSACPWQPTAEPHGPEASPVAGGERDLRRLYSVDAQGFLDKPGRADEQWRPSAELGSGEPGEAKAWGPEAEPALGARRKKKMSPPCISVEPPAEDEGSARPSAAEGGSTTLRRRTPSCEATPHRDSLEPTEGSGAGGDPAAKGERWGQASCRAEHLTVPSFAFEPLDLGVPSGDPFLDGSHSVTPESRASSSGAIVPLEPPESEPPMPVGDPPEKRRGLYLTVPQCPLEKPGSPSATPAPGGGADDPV
# CYP2C9 act: human CYP2C9 activators, primary screen, biochemical, luminescence; AID 1024, 2008; recombinant CYP2C9, luciferin-H conversion; active compounds read high; factor 1 = untreated enzyme, 0 = blocked; Cytochrome P450 2C9 (Homo sapiens), P11712; activation factor at 5 µM; actives 1.4% (n = 96,000);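 active = activation factor of 2 or more for CYP2C9 at a 5 µM dose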;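 also: 0 = sulfaphenazole-blocked wells and 1 = vehicle-only wells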
# CYP2C19 act: human CYP2C19 activators, primary screen, biochemical, luminescence. activation factor at 5 µM. Cytochrome P450 2C19 (Homo sapiens), P33261. 96,000 tested, under 10 active. recombinant CYP2C19, luciferin-H EGE luminescence; active compounds read high; 0 = fully inhibited enzyme, 1 = untreated enzyme;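 active = activation factor of at least 2 at 5 µM in the primary screen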;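 also: 0 = wells with 2.5 mM tranylcypromine and 1 = vehicle-only wells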
# * = called active by the depositor; nt = not tested or not shown.
SMILES,PTK2B oligo ant,CYP2C19 inh,CYP2C9 inh,Cav32 inh,CYP2C9 act,CYP2C19 act
O=[N+]([O-])c1c(C(Cl)Cl)nn(-c2ccccc2)c1N1CCCC1,-0.44,56*,38,-0.65,0.6,0.4
Cc1sc2c(c1C)c(=O)n(-c1cccc(C(F)(F)F)c1)c(=O)n2CC(=O)NCc1ccco1,-0.64,10,8,-0.38,0.9,0.9
Cc1ccc(-c2noc(CSc3nnnn3C3CCCCC3)n2)cc1,nt,21,32,-4.6*,0.7,0.8
COC(=O)c1sc(S(=O)(=O)NCc2ccccc2)c(C(=O)OC)c1C,-1.5,83*,60*,-0.97,0.4,0.2
CC1CCc2nc(NC(=O)CSc3nc4ccccc4o3)sc2C1 (configuration not stated),1.9,22,43,-0.69,0.6,0.8
CCN(CC)C(=O)CN1CCN(c2ccccc2F)CC1,0.65,38,3,0.97,1,0.6
CCn1c(COc2ccc(C)cc2)nnc1SCc1ccc(C#N)cc1,-0.24,3,18,-1.1,0.8,1
CC(=O)NC1CC(C)(C)N(OC(C)=O)C(C)(C)C1,0.27,18,-3,nt,1,0.8
Cc1ccccc1S(=O)(=O)Cc1ccc(C(=O)NCc2cccnc2)o1,-0.28,98*,67*,1.1,0.3,0
O=C1c2ccccc2C(=O)C1c1ccncc1,0.93,49,91*,-0.17,0.1,0.5
CCCCNC(=O)CN(c1cccc(Br)c1)S(C)(=O)=O,0.44,nt,nt,0.74,nt,nt
CSC(=NC1CCCCC1)NS(=O)(=O)c1ccccc1,-1.3,80*,44,-0.013,0.6,0.2
COc1ccc(N(C(C)C(=O)NC2CCCCCC2)S(C)(=O)=O)cc1 (configuration not stated),1.1,31,28,1.7,0.7,0.7
O=C(Nc1ccccc1)c1cc(-n2cnnc2)ccc1Cl,-0.24,0,12,0.7,0.9,1
COC(=O)Cc1ccc(NC(=O)c2ccc(C(C)(C)C)cc2)cc1,-1.1,24,11,-5.2*,0.9,0.8
COc1cc(S(=O)(=O)N2CCC(O)(c3cccc(C(F)(F)F)c3)CC2)ccc1-n1cnnn1,-0.65,32,64*,-3.1,0.4,0.7
CC(=O)N1CCN=C1SCc1ccc(Br)cc1,nt,54*,62*,-4.8*,0.4,0.5
COc1cc2c(cc1OC)C(C(=O)N1CCN(c3ccccc3)CC1)C(c1cccs1)N(C)C2=O (configuration not stated),0.67,12,7,-0.15,0.9,0.9
CC(C)C(=O)Nc1cccc(C(=O)Nc2nncs2)c1,-0.21,7,32,0.33,0.7,0.9
CCOC(=O)Cn1nnc(-c2ccc(SC)cc2)n1,1.4,46,-3,-0.14,1,0.5
CCOc1ccc(NC(=O)C2CCC(N3C(=O)C4CC=CCC4C3=O)CC2)cc1 (configuration not stated),0.09,52*,52*,-0.23,0.5,0.5
C[c-]1[c-](C)[c-](C)[c-](C)[c-]1C.[Fe].c1cc2nccc(N3CCCC3)[c-]2c1 (configuration not stated),nt,nt,nt,0.2,nt,nt
C#Cc1ccc2c(c1)COc1c3ccccc3nn1-2,nt,nt,nt,-0.052,nt,nt
CC(=O)Nc1nonc1NC(=O)c1ccc(C(C)(C)C)cc1,-0.89,42,20,-0.33,0.8,0.6
COc1ccc(N2C(=O)CC(n3c(CCCCO)nc4ccccc43)C2=O)cc1 (configuration not stated),1.1,-2,-2,nt,1,1
SMILES,PTK2B oligo ant,CYP2C19 inh,CYP2C9 inh,Cav32 inh,CYP2C9 act,CYP2C19 act
COc1ccc(N2C(=O)[C@@H]3Cc4ccccc4CN3C2=O)cc1,-0.32,-5,-3,-0.76,1,1.1
CCOc1ccc(-c2nnn(CC(=O)c3cc(OC)ccc3OC)n2)cc1,-1.1,12,-57,-2.7,1.6,0.9
OCCNc1nc(N2CCN(Cc3ccccc3)CC2)nc2ccccc12,0.75,25,54*,-0.13,0.5,0.8
CC1CCN(C(c2ccc(N(C)C)cc2)c2nnnn2Cc2ccccc2)CC1 (configuration not stated),-1.5,34,6,0.34,0.9,0.7
O=C(CSc1nc(-c2ccco2)cc(C(F)(F)F)n1)Nc1cccnc1,-0.48,26,53*,-0.59,0.5,0.7
Fc1ccc(Sc2ccccc2CNC2=NCCN2)cc1,0.22,nt,nt,nt,nt,nt
COc1cc(C(=O)OCC(=O)Nc2ccc(F)cc2F)cc(OC)c1OC,0.01,65*,33,-0.011,0.7,0.4
Cc1cc(C)n2cc(CSc3nnnn3-c3ccccc3)nc2n1,1.2,4,-20,-0.21,1.2,1
O=C(CCc1nc2ccccc2s1)N1CCN(S(=O)(=O)c2cccs2)CC1,1.1,70*,59*,-0.43,0.4,0.3
Cc1ccc(C(=O)Nc2ccccc2N2CCN(C(=O)C(C)C)CC2)cc1C,-0.28,76*,89*,-1.4,0.1,0.2
c1ccc(OCc2nc(-c3cccs3)no2)cc1,-0.3,74*,62*,-1.3,0.4,0.3
COC(=O)c1ccccc1OCCOc1ccccc1C(=O)OC,0.12,62*,47,-0.15,0.5,0.4
COc1ccc(C2C(C#N)=C(N)N(c3sc4c(c3C#N)CCCC4)C3=C2C(=O)CC(C)(C)C3)cc1OC (configuration not stated),0.34,62*,86*,0.92,0.1,0.4
CCC(=O)Nc1nnc(CSCc2ccc(F)cc2)s1,0.57,35,6,0.29,0.9,0.7
Cc1ccc(-n2nnnc2-c2cnn(-c3cccc(F)c3)c2C(F)(F)F)cc1,-2.7,nt,nt,-4.1,nt,nt
CC(=O)c1c[nH]c(C(=O)NCC2CCCO2)c1 (configuration not stated),-0.16,69*,11,0.52,0.9,0.3
CCOc1ccc(CCNS(=O)(=O)c2cccc3nsnc23)cc1OCC,0.23,86*,57*,nt,0.4,0.1
COc1cc(SC)ccc1C(=O)NCC1CCCO1 (configuration not stated),0.24,60*,-6,0.73,1.1,0.4
Cc1ccc(NC2=NCC(=O)N2C2CCCC2)c(C)c1,-0.23,nt,nt,nt,nt,nt
O=C(NCc1nc2ccccc2[nH]1)c1cccc(S(=O)(=O)N2CCCC2)c1,1,4,39,nt,0.6,1
